Test results as given in the supplement of paper PMC10646978.
± gives the standard deviation.

Assays:
Details in all cases: modulator concentration 10 µM
[1] = test system: RAW-Dual (murine macrophage reporter line); assay: NF-kB reporter (SEAP) activity fold change vs agonist alone; higher = enhanced NF-kB activity
Procedure, shortened: (§1)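 RAW-Dual murine macrophage reporter cells were seeded at 50 000 per well in 384-well plates and pre-incubated 1 hour at 37 °C with compound pin-transferred to 10 μM final. After 1 hour, a PRR agonist was added and cells incubated overnight. Supernatant NF-κB (SEAP, QUANTI-Blue, 620 nm absorbance) and IRF (Lucia luciferase, QUANTI-Luc, luminescence) signals were divided by the mean agonist-only control on the same plate to give fold change. Two replicate plates were averaged, with errors by propagation.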

[2] = test system: RAW-Dual (murine macrophage reporter line); assay: IRF reporter (Lucia luciferase) activity fold change vs agonist alone; higher = enhanced IRF activity
Procedure, shortened: as §1

[3] = test system: RAW-Dual (murine macrophage reporter line); assay: viability score (confluency relative to resting cells, overnight) (fraction); higher = more viable, active = viable (0.7 or more)
Procedure, shortened: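 RAW-Dual macrophages in 384-well plates were incubated overnight with compound, final concentration 10 μM. Confluency images from IncuCyte were processed in IncuCyte software into two masks covering all imaged wells. The viability score is each well's confluency relative to resting cells, and a compound met the cutoff when both masks exceeded 70% of resting cells.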

[4] = agonist: CpG ODN 1826 0.5 ug/mL

SMILES | NF-kB reporter [1, 4] | NF-kB reporter ([1]; agonist: LPS 0.1 ug/mL) | NF-kB reporter ([1]; agonist: MPLA […]) | IRF reporter ([2]; agonist: 3'3'-cGAMP 10 ug/mL) | IRF reporter ([2]; agonist: LPS 0.1 ug/mL) | IRF reporter ([2]; agonist: MPLA […]) | viability score [3]
Nc1nc(NC2CC2)c2ncn([C@H]3C=C[C@@H](CO)C3)c2n1.Nc1nc(NC2CC2)c2ncn([C@H]3C=C[C@@H](CO)C3)c2n1.O=S(=O)(O)O | 1.1 ± 0.26 | 1.02 ± 0.057 | 1.04 ± 0.093 | 0.864 ± 0.065 | 1.2 ± 0.15 | 1.07 ± 0.12 | 0.791 (active)
NC(=O)CN1C(=O)C2C3c4ccccc4C(c4ccccc43)C2C1=O (configuration not stated) | 1.1 ± 0.083 | 0.962 ± 0.073 | 0.965 ± 0.036 | 0.938 ± 0.065 | 0.946 ± 0.092 | 0.976 ± 0.15 | 0.995 (active)
CN1CCN(C(CNC(=O)c2ccccc2Br)c2ccc(F)cc2)CC1 (configuration not stated) | 0.878 ± 0.047 | 0.967 ± 0.12 | 0.944 ± 0.13 | 1.03 ± 0.053 | 1.06 ± 0.093 | 0.936 ± 0.34 | 1.01 (active)
CN1CC[C@H](c2c(O)cc(O)c3c(=O)cc(-c4ccccc4Cl)oc23)[C@H](O)C1 | 0.118 ± 0.009 | 0.0512 ± 0.004 | 0.104 ± 0.01 | 0.0122 ± 0.0028 | 0.0166 ± 0.001 | 0.0196 ± 0.0027 | 0.0463 (inactive)
CC(C)Sc1ccc(CC(=O)N2CCC(S(C)(=O)=O)C2)cc1 (configuration not stated) | 0.975 ± 0.12 | 1.12 ± 0.1 | 0.973 ± 0.17 | 0.946 ± 0.053 | 1.12 ± 0.07 | 1.29 ± 0.17 | 0.993 (active)
O=C(c1ccc(F)cc1)C1CCN(CCn2c(=O)[nH]c3ccccc3c2=O)CC1 | 0.477 ± 0.028 | 0.956 ± 0.1 | 1.34 ± 0.072 | 1.47 ± 0.068 | 1.21 ± 0.19 | 1.45 ± 0.34 | 0.314 (inactive)
COc1ccc(OC)c(C=NNC(=O)c2cc(C)oc2C)c1 | 0.912 ± 0.16 | 0.925 ± 0.098 | 0.877 ± 0.067 | 0.936 ± 0.044 | 1.26 ± 0.22 | 1.25 ± 0.2 | 0.566 (inactive)
Clc1ccc(C2C=C(c3ccccc3)Nc3ncnn32)cc1 (configuration not stated) | 1.08 ± 0.11 | 0.939 ± 0.091 | 0.986 ± 0.057 | 0.886 ± 0.17 | 1.1 ± 0.097 | 0.945 ± 0.062 | 1 (active)
O=C(NN=Cc1c(O)ccc2ccccc12)c1ccncc1 | 2.37 ± 0.19 | 1.3 ± 0.086 | 1.48 ± 0.052 | 0.75 ± 0.11 | 1.26 ± 0.1 | 1.21 ± 0.2 | 0.965 (active)
CCn1cc(C(=O)NN)c(=O)c2cc(F)c(N3CCCCCC3)cc21 | 0.966 ± 0.076 | 0.98 ± 0.091 | 0.979 ± 0.12 | 0.965 ± 0.035 | 1.29 ± 0.11 | 1.19 ± 0.12 | 1.01 (active)
COc1ccc(-c2cc(CNC(=O)c3c(F)cccc3F)no2)cc1 | 0.713 ± 0.041 | 0.742 ± 0.11 | 0.744 ± 0.042 | 0.878 ± 0.081 | 1.4 ± 0.22 | 1.72 ± 0.45 | 0.947 (active)
CN(C)C=C1C(=O)N(c2nc3ccccc3s2)N=C1CSc1ccc(Cl)cc1 | 0.945 ± 0.078 | 1.02 ± 0.067 | 0.916 ± 0.058 | 0.843 ± 0.029 | 1.42 ± 0.12 | 1.15 ± 0.073 | 1.01 (active)
COc1ccc(-c2csc(NC(=O)CCc3ccccc3)c2C(=O)O)cc1 | 0.697 ± 0.1 | 0.809 ± 0.072 | 1.04 ± 0.15 | 0.957 ± 0.046 | 1.51 ± 0.12 | 1.63 ± 0.14 | 1.02 (active)
O=C(NCCSC1CCOCC1)c1ccc(Cl)s1 | 1.21 ± 0.069 | 0.992 ± 0.1 | 1.02 ± 0.036 | 0.898 ± 0.055 | 1.03 ± 0.054 | 1.13 ± 0.14 | 1 (active)
CC(=O)NC(Cc1c[nH]c2ccccc12)C(=O)O (configuration not stated) | 1.09 ± 0.27 | 1.09 ± 0.083 | 0.978 ± 0.063 | 0.969 ± 0.042 | 1.33 ± 0.14 | 1.3 ± 0.13 | 0.995 (active)
Cc1ccc(F)c(NC(=O)Nc2ccc(-c3cccc4[nH]nc(N)c34)cc2)c1 | 0.692 ± 0.1 | 0.758 ± 0.2 | 1.59 ± 0.16 | 0.102 ± 0.0067 | 1.04 ± 0.22 | 1.19 ± 0.38 | 0.829 (active)
COc1ccc(C)c2sc(NC(=O)c3ccco3)nc12 | 1.18 ± 0.089 | 0.847 ± 0.068 | 1.11 ± 0.031 | 0.863 ± 0.078 | 0.845 ± 0.061 | 0.882 ± 0.073 | 0.971 (active)
Nc1nc(NC2CC2)c2ncn([C@H]3C=C[C@@H](CO)C3)c2n1 [Prestw-1512] | 1.12 ± 0.18 | 1.18 ± 0.11 | 1.02 ± 0.087 | 0.935 ± 0.031 | 1.01 ± 0.21 | 1.12 ± 0.19 | 0.974 (active)
O=C(NCCC(CCO)c1ccccc1)c1cccc(Cl)c1 (configuration not stated) | 1.11 ± 0.068 | 1.02 ± 0.082 | 0.946 ± 0.025 | 0.748 ± 0.027 | 0.967 ± 0.051 | 0.984 ± 0.096 | 1 (active)
COc1ccc(Cl)cc1S(=O)(=O)NCc1ccccn1 | 1.11 ± 0.07 | 0.901 ± 0.1 | 0.986 ± 0.026 | 1.01 ± 0.059 | 1.01 ± 0.1 | 0.936 ± 0.15 | 0.996 (active)
COC(=O)C1=C(C)NC(=O)NC1c1ccc(Cl)c(Cl)c1 (configuration not stated) | 0.979 ± 0.11 | 1.03 ± 0.067 | 0.951 ± 0.04 | 0.992 ± 0.16 | 1.05 ± 0.1 | 0.964 ± 0.24 | 1 (active)
CCOc1nc2cccc(C(=O)OC(C)OC(=O)OC3CCCCC3)c2n1Cc1ccc(-c2ccccc2-c2nnn[nH]2)cc1 (configuration not stated) | 0.672 ± 0.089 | 0.762 ± 0.062 | 0.976 ± 0.092 | 1.1 ± 0.051 | 1.31 ± 0.089 | 1.47 ± 0.13 | 1.02 (active)
COc1cccc(-c2nnc(NC(=O)C3CC3)o2)c1 | 1.21 ± 0.071 | 0.987 ± 0.096 | 0.999 ± 0.037 | 0.95 ± 0.055 | 1.04 ± 0.057 | 1.11 ± 0.12 | 1 (active)
Cc1cc2ncn(CC3CCN(C(=O)COc4ccc(F)cc4)CC3)c2cc1C.O=C(O)C(=O)O | 0.724 ± 0.07 | 1.06 ± 0.1 | 0.931 ± 0.047 | 0.908 ± 0.064 | 0.916 ± 0.09 | 0.814 ± 0.26 | 1 (active)
Cc1ccc2[nH]c(=O)c(-c3cc(-c4ccccc4)c4ccccc4n3)c(-c3ccccc3)c2c1 | 0.938 ± 0.081 | 1.1 ± 0.11 | 0.816 ± 0.051 | 1.08 ± 0.037 | 1.17 ± 0.19 | 1.04 ± 0.072 | 1.02 (active)
COc1ccc(N(CC(=O)Nc2ccccc2C(F)(F)F)S(C)(=O)=O)cc1Cl | 0.96 ± 0.075 | 1.02 ± 0.097 | 0.979 ± 0.045 | 0.961 ± 0.17 | 1.02 ± 0.045 | 1.02 ± 0.19 | 1 (active)
